Screens as filed in PubChem BioAssay.
A selection: hits, their analogues and other compounds. The true share with any hit is near 1.2%.
TrxR1 substrate: substrates of rat thioredoxin reductase 1; O89049; purified TrxR1 substrate turnover, NADPH consumption readout; Potency, µM (series often up to 114 µM), for inactives: at the highest dose activity change, negative = substrate turnover; 0.01% of 390,000 active; AID 588456; further: nearly all actives have a fitted effect of over 50% in size
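Rat TrxR1, dispensed at 90 nM, was prereduced with 400 uM NADPH (final) for 5 min at ~22 deg C, then incubated with compound 15 min before 400 uM selenite. A first-read NADPH fluorescence drop versus no-compound background flagged substrates.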
rTrxR1 inhibitor: rat TrxR1 inhibition; O89049; recombinant rTrxR1, NADPH fluorescence consumption, selenite substrate; Potency, µM (titrated, usually from 114 µM), for the others: at the top dose activity change, negative = inhibition, usual class: inhibitors; 1% of 390,000 active; further: nearly all actives have a fitted effect of over 65% in size
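Rat TrxR1 (90 nM in the dispensed reagent) was pre-reduced with 400 uM NADPH for 5 min at room temperature, then incubated with compound for 15 min. After 400 uM selenite was added, NADPH fluorescence (Ex 340/Em 450 nm) was followed for 8 min.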
NPSR antagonist: blocks cAMP signaling of the human neuropeptide S receptor | Potency, µM (titrated, usually from 38.3 µM), for inactives: at the highest dose activity change, negative = inhibition, most hits filed as inhibitors | 1% of 220,000 active | CHO-NPSR cells, cAMP TR-FRET, antagonist mode | AID 1461; further: nearly all actives have a fitted effect of over 50% in size
Target sequence (Q6W5P4 whole entry, looked up): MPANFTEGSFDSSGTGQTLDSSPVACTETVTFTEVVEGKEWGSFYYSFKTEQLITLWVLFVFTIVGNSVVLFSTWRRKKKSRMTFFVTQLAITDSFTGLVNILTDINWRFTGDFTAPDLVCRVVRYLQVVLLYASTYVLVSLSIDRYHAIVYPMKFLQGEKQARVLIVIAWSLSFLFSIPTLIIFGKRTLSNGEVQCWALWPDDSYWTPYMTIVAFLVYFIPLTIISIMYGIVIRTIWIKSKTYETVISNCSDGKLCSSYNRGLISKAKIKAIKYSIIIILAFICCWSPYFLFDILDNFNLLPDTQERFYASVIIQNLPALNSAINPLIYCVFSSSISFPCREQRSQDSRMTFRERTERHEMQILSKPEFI
GALK inh: inhibitors of human galactokinase; 0.007% of 270,000 active; Potency, µM (highest dose often 57.5 µM), for inactives: top-dose activity change, negative = inhibition, actives largely listed as inhibitors; Purified GALK, Kinase-Glo residual ATP luminescence; AID 1868
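Quantitative HTS: GALK 5 nM, ATP 35 uM, galactose 100 uM, 1 h room temperature, then luciferase-based ATP detection.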
Active calls of the source: *; i = inactive; ? = inconclusive; / = not tested or not shown; [ ] = remark or other dose. The call rests on the fitted dose curve; in most records, active means well fitted curve in the direction sought with a large enough effect; inconclusive means small, poorly fitted or top-dose-only effect, or another doubt; inactive means no such curve, though single readings can be large; an effect the other way counts as inactive or inconclusive. On the % scale 0 is the no-effect control and ±100 the full control effect; potency means the concentration at half of the fitted maximal effect.

SMILES	TrxR1 substrate	rTrxR1 inhibitor	NPSR antagonist	GALK inh
Cc1ccc(-c2nn(-c3ccccc3)cc2/C=C2\SC(=S)N(CC(=O)O)C2=O)cc1	-7.2%	12.6%	12.6µM*	?
CC(=O)N1CCN(/[N+]([O-])=N/Oc2ccc([N+](=O)[O-])cc2[N+](=O)[O-])CC1	-4.4%	10µM*	/	/
CCCCCCCN(C(=O)CCl)c1cccc(C)c1	3.8%	39.8µM*	-19.7%	-1.4%
Cc1ccc(NC2CCCN(C(=O)c3ccc(C)c(N4CCNC4=O)c3)C2)cc1C (stereo unspecified)	-5.6%	-0.7%	/	-4.6%
CCOc1ccc(C(=O)C(CCC(CN(C)C)C(=O)c2ccc(OCC)cc2)CN(C)C)cc1 (stereo unspecified)	-10.0%	2.82µM*	20.8%	-0.2%
COCc1cc(=O)[nH]c(SCCS(=O)(=O)c2ccc(C)cc2)n1	6.6%[57.1 µM]	1.0%[57.1 µM]	7.9%	1.4%
N#Cc1ccc(C(=O)CN2CCN(c3ccccc3)CC2)cc1	5.5%	50.1µM*	/	-1.3%
Cc1ccc(CNC(=O)C(C)n2c(=O)cc(-c3ccccc3)c3c(C)nn(C)c32)cc1 (stereo unspecified)	1.9%[57.1 µM]	10.6%[57.1 µM]	/	/
Cc1ccc(/C=C/C(=O)OC(C)C(=O)Nc2ccc(Cl)cn2)o1 (stereo unspecified)	0.5%	14.1µM*	-32.8%	0.2%
CCOc1ccc(C(c2c(O)nc(SC)n(C)c2=O)c2c(O)nc(SC)n(C)c2=O)cc1	8.8%	8.91µM*	-4.1%[46.1 µM]	-0.3%
CCN(CC(=O)Nc1cc(Cl)ccc1C)C(=O)C1COc2ccccc2O1 (stereo unspecified)	0.2%	50.1µM*	/	/
NC(=N\N=Cc1ccccc1)/C(N)=N/N=Cc1ccccc1	7.6%[57.1 µM]	12.1%[57.1 µM]	/	/
CCOc1ccc(N2C(=O)CC(NCCNc3ccc([N+](=O)[O-])cn3)C2=O)cc1 (stereo unspecified)	-2.1%	?	-6.6%	-1.6%
COc1ccc(/C=N/NC(=O)C(=O)/C=C2\NC3(CCCC3)Cc3ccccc32)cc1	-8.1%	2.2%[57.1 µM]	-38.6%	-3.7%
S=c1[nH]nc(Cc2c[nH]c3ccccc23)o1	11.7%	?	-11.6%[46.1 µM]	-3.1%
COc1ccc(/C=C/c2nccc3ccccc23)cc1OC	-0.2%	-4.9%	/	/
COc1ccc(Cl)cc1NC(=O)c1c(NCc2ccc(C)o2)sc2c1CCC(C)C2 (stereo unspecified)	1.4%[57.1 µM]	-14.6%[57.1 µM]	/	/
COc1ccc(Cn2c(C)ccc2C)cc1	-0.9%	31.6µM*	-17.5%[46.1 µM]	1.2%
COc1ccccc1C(=O)NC1=NC(c2ccc(Br)cc2)CC(=O)N1 (stereo unspecified)	23.9%	24.4%	/	/
Nc1cc(N)cc(N)c1	25.1µM*	39.8µM*	/	/
CN(C)c1ccc(NC2=C(Cl)C(=O)c3ccccc3C2=O)cc1	3.9%	2.82µM*	?	/
Cc1c(CC(=O)N2CCCCC2)c(=O)oc2cc(O)ccc12	925.1%	56.2µM*	/	/
CCOC(=O)c1cnc2ccc(C(=O)OC)cc2c1NCCN1CCOCC1	6.5%	44.7µM*	-17.1%[46.1 µM]	10.1%
c1ccc(-c2nnc3sc(-c4csc5c4CCCC5)nn23)cc1	0.0%	-7.9%	10µM*	0.8%
COc1ccc(-c2c([C@H]3[C@H]4C=CC[C@@H](C)[C@@H]4C(=O)N3Cc3ccccc3)ccc3ccccc23)cc1OC	-2.1%	7.6%	6.31µM*	0.6%
SMILES	TrxR1 substrate	rTrxR1 inhibitor	NPSR antagonist	GALK inh
O=C(O)C1CCC(Cn2c(SCc3cc(=O)n4cc(Br)ccc4n3)nc3ccsc3c2=O)CC1 (stereo unspecified)	-4.8%	-2.9%[57.1 µM]	7.94µM*	-2.8%
COc1ccccc1C(=O)Nc1cccc(OCc2cc(=O)n3c4c(sc3n2)CCCC4)c1	-3.0%	0.9%	/	/
C[C@@H]1C(=O)N(S(=O)(=O)c2ccc([N+](=O)[O-])cc2)[C@H]1c1ccccc1	0.8%	-25.6%	/	/
CC(C)(C=O)C1=CC(=O)c2ccccc2C1=O	11.8%	44.7µM*	?	-1.6%
O=C(Nc1ccc2c(c1)C(=O)NC2=O)c1ccccc1	39.7%	18.0%	/	/
COc1ccccc1CNC(=O)C(=O)Nc1ccc(C(=O)N2CCC(C)CC2)cc1	6.1%	11.5%	/	0.5%
Cc1ccc(S(=O)(=O)/N=C(/NC(=S)Nc2cccc(C)c2)c2ccccc2)cc1	-2.2%	?	-10.2%[46.1 µM]	-0.5%
CCc1cccc(NC(=O)CSC2=NS(=O)(=O)c3ccccc32)c1	3.2%[57.1 µM]	3.16µM*	-22.2%[46.1 µM]	1.7%
O=C(C[n+]1cccc2cccc(O)c21)c1ccc(Br)cc1	1.3%	20.7%	/	/
COc1cc([C@@H]2c3cc4c(cc3[C@@H](O)[C@H]3COC(=O)[C@H]23)OCO4)cc(OC)c1O[Si](C)(C)C(C)(C)C	-3.6%[57.1 µM]	1.7%[57.1 µM]	10µM*	3.3%
Cc1ccc(C(=O)NC(=S)Nc2ccc(N3CCOCC3)cc2)cc1C	5.5%[57.1 µM]	?	-5.3%	7.5%
Cc1ccc(NC(=S)NC(=O)C2CCC2)cc1C	3.0%	50.1µM*	/	-2.6%
Cc1cc(C(=O)c2ccccc2)c(NC(=O)CCl)s1	-6.7%	20µM*	?	-1.3%
O=C(NCc1ccco1)c1ccccc1NS(=O)(=O)c1cccs1	-2.4%	-34.2%	-3.3%[46.1 µM]	0.6%
O=C(/C=C/c1ccc(Br)o1)NCCCN1CCOCC1	-2.5%	8.91µM*	5.1%	-3.8%
